Experimental findings from PubChem BioAssay (NCI) are described below.

Compounds without any hit were thinned out: in the full panel of roughly 83,000, 20% have a hit.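 The test compound was applied at a single concentration to cells in 96-well plates for 48 hours, and percent growth was recorded.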 A number with no mark means an inactive call. Activity calls are given as the source filed them. Rule for the calls: active = growth percent below 10; inactive = the rest.

Some test systems named below: NCI-H23 lung; NCI-H226 lung; NCI-H322M lung; HOP-62 NSCLC; NCI-H460 lung; HOP-92 NSCLC; NCI-H522 lung; A549/ATCC NSCLC; 786-0 renal; COLO 205 colon.
What all share (test): NCI-60 one-dose screen, 48 h (100 = growth as untreated, 0 = no growth, -100 = all killed)
Common to all, as to settings: 10 µM

Consider `COC[C@@H](CC(C)C)N=C1NC(=O)/C(=C/c2ccc3ncsc3c2)N1`, for which the growth in the experiment on NCI-H23 lung was -10.5% (active); with NCI-H226 lung it was -1.9% (active); with NCI-H322M lung, 15.8%; in the experiment on HOP-62 NSCLC, 3.81% (active); in the experiment with NCI-H460 lung it was 7.24% (active); in the experiment on HOP-92 NSCLC, 3.44% (active). Also, the growth in the experiment with NCI-H522 lung was -3.68% (active); with A549/ATCC NSCLC, 13.5%; with 786-0 renal, 23.5%; in the experiment on COLO 205 colon it was -11.8% (active).

As for `CN1C(=O)N(C)C2SC(N/N=C/c3ccccc3)=NC21` (stereo not given), the growth in the experiment on NCI-H23 lung was 79.5%; in the experiment on NCI-H226 lung it was 98.1%; with NCI-H322M lung, 98.3%; with HOP-62 NSCLC, 76.9%; in the experiment on NCI-H460 lung, 68.9%; in the experiment on HOP-92 NSCLC, 111%. For the same molecule, the growth was 60.4% in the experiment on NCI-H522 lung, 72.4% with A549/ATCC NSCLC, 82.3% in the experiment on 786-0 renal and 92.5% in the experiment on COLO 205 colon.

As to `O=C(CNc1nc(-c2ccccc2)cs1)Nc1ccc(Cl)cc1`, the growth in the experiment with NCI-H23 lung was -93.8% (active); in the experiment with NCI-H226 lung, -62.5% (active); in the experiment on NCI-H322M lung it was -98% (active); with HOP-62 NSCLC it was -76.1% (active); in the experiment on NCI-H460 lung it was -51.2% (active); with HOP-92 NSCLC, -71.9% (active). Also, the growth in the experiment on NCI-H522 lung is -80.2% (active); in the experiment with A549/ATCC NSCLC, -49.8% (active); with 786-0 renal, -72.8% (active); in the experiment with COLO 205 colon, -80.1% (active).

Take `CN(C)c1cccc2c(S(=O)(=O)Nc3cccc(-c4csc(NC(=O)CCCCCN5CCN(c6cc7c(cc6F)C(=O)N(C6CCC(=O)NC6=O)C7=O)CC5)n4)c3)cccc12` (stereo not given): the growth in the experiment on NCI-H23 lung was 60.2%; with NCI-H226 lung it was 72.7%; in the experiment on NCI-H322M lung it was 106%; with HOP-62 NSCLC, 88.5%; in the experiment on NCI-H460 lung, 91.4%; with HOP-92 NSCLC it was 56.6%. For the same molecule, the growth was 85.6% in the experiment on NCI-H522 lung, 90.3% in the experiment with A549/ATCC NSCLC, 86.1% in the experiment on 786-0 renal and 104% with COLO 205 colon.

In the case of `N#Cc1c(-c2ccc(F)cc2)nc(SCc2ccc([N+](=O)[O-])cc2)nc1N1CCOCC1`, the growth in the experiment on NCI-H23 lung was 74.8%; with NCI-H226 lung, 23.8%; with NCI-H322M lung it was 82.7%; with HOP-62 NSCLC, 34.7%; in the experiment with NCI-H460 lung, 77.4%; in the experiment on HOP-92 NSCLC, 36.7%. Besides, the growth was 41.3% in the experiment on NCI-H522 lung, 63.4% in the experiment with A549/ATCC NSCLC, 30.2% in the experiment with 786-0 renal and 90.9% in the experiment on COLO 205 colon.

Turning to `Cc1ccc(CNC(=O)Cc2ccc3c(c2)CN(C2CCC(=O)NC2=O)C3=O)cc1` (stereo not given), the growth was 66.5% in the experiment with NCI-H23 lung; 3.79% (active) in the experiment on NCI-H226 lung; 16.1% in the experiment with NCI-H322M lung; -10.2% (active) in the experiment with HOP-62 NSCLC; 95% in the experiment on NCI-H460 lung; -22.5% (active) with HOP-92 NSCLC. Besides, the growth was 9.7% (active) in the experiment on NCI-H522 lung, 10.6% in the experiment with A549/ATCC NSCLC, 0.61% (active) with 786-0 renal and -12.5% (active) in the experiment on COLO 205 colon.

For `COc1ccc(/C=C/C(=O)c2ccc(S(=O)(=O)NCCNc3nc(Nc4ccc(F)cc4)nc(N(C)C)n3)cc2)cc1`, the growth is 44.8% with NCI-H23 lung; 21.7% with NCI-H226 lung; 55.3% in the experiment with NCI-H322M lung; 51.2% in the experiment on HOP-62 NSCLC; 15.1% with NCI-H460 lung; -15.9% (active) with HOP-92 NSCLC. The growth in the experiment with NCI-H522 lung was 57.3%; in the experiment on A549/ATCC NSCLC it was 50.1%; in the experiment with 786-0 renal it was 13.5%; in the experiment on COLO 205 colon it was 49.2%.

`CCOC(=O)C1=C(N)N(c2ccc(C)cc2)C2=C(C(=O)CC(C)(C)C2)C1c1ccccc1OC` (stereo not given): the growth with NCI-H23 lung is 109%; in the experiment with NCI-H226 lung it was 99.7%; in the experiment on NCI-H322M lung, 93.4%; in the experiment with HOP-62 NSCLC it was 106%; in the experiment on NCI-H460 lung, 111%; with HOP-92 NSCLC it was 117%. Further, the growth was 97.6% in the experiment on NCI-H522 lung, 107% in the experiment with A549/ATCC NSCLC, 99.6% in the experiment on 786-0 renal and 134% in the experiment on COLO 205 colon.

With `C#Cc1ccc(S(=O)(=O)Nc2cccc(-c3csc(NC(C)=O)n3)c2)cc1`, the growth with NCI-H23 lung was 65.2%; in the experiment with NCI-H226 lung, 71.8%; in the experiment on NCI-H322M lung, 98.9%; in the experiment with HOP-62 NSCLC, 84.6%; in the experiment with NCI-H460 lung, 76.7%; in the experiment with HOP-92 NSCLC, 42.5%. The growth was 56.4% with NCI-H522 lung, 62.8% in the experiment on A549/ATCC NSCLC, 88.2% in the experiment with 786-0 renal and 88.3% in the experiment with COLO 205 colon.

Consider `O=C(Nc1ccncc1)c1ccc(-n2c(=O)[nH]c3ccccc3c2=O)cc1`, for which the growth in the experiment on NCI-H23 lung was 80.1%; in the experiment with NCI-H226 lung, 87.4%; in the experiment on NCI-H322M lung, 97.6%; in the experiment with HOP-62 NSCLC it was 99%; in the experiment with NCI-H460 lung, 110%; in the experiment on HOP-92 NSCLC it was 77.1%. Besides, the growth is 84.9% in the experiment on NCI-H522 lung, 106% in the experiment with A549/ATCC NSCLC, 94.2% in the experiment on 786-0 renal and 102% in the experiment with COLO 205 colon.

Regarding `CC1(c2ccccc2)NC(=O)N(CC(=O)Nc2ccc(C(=O)/C=C/c3ccccc3)cc2)C1=O` (stereo not given), the growth in the experiment on NCI-H23 lung was 65.5%; in the experiment on NCI-H226 lung, 45.7%; in the experiment with NCI-H322M lung, 90.2%; in the experiment with HOP-62 NSCLC, 85.9%; in the experiment with NCI-H460 lung, 69.4%; in the experiment with HOP-92 NSCLC, 50.7%. The growth in the experiment on NCI-H522 lung was 71.4%; with A549/ATCC NSCLC, 44.3%; in the experiment on 786-0 renal, 42.6%; in the experiment on COLO 205 colon, 76.4%.

On to `Nc1cccnc1/C=N/NC(=S)NCCNC(=O)c1ccc(-n2nc(-c3ccccc3O)nc2-c2ccccc2O)cc1`, for which the growth in the experiment on NCI-H23 lung was -1.31% (active); with NCI-H226 lung, 2.65% (active); with NCI-H322M lung, 19.3%; in the experiment with HOP-62 NSCLC, 22.1%; in the experiment on NCI-H460 lung, 37.6%; with HOP-92 NSCLC, -2.21% (active). The growth with NCI-H522 lung is 4.39% (active); with A549/ATCC NSCLC, 15%; in the experiment with 786-0 renal it was -1.51% (active); with COLO 205 colon, 15.1%.
